Data: PubChem BioAssay (NCI)
About 83,000 compounds went through this panel and 20% of them were active in at least one assay; those are over-represented in the sample as a whole.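 Single-concentration screen, 48 h exposure, 96-well plates. Endpoint: percent growth. Below 10 = active.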 Unmarked numbers belong to inactive results. Active and inactive are the calls of the source.

Legend:
Experiment in all cases: NCI-60 one-dose screen, 48 h (100 = growth as untreated, 0 = no growth, -100 = all killed)
Details in all cases: 10 µM unless noted
HCT-15 colon = system: HCT-15 colon
HT29 colon = system: HT29 colon
SNB-75 CNS = system: SNB-75 CNS
SNB-19 CNS = system: SNB-19 CNS
U251 CNS = system: U251 CNS
PC-3 prostate = system: PC-3 prostate
SK-MEL-5 melanoma = system: SK-MEL-5 melanoma
UACC-62 melanoma = system: UACC-62 melanoma
LOX IMVI melanoma = system: LOX IMVI melanoma
SK-MEL-28 melanoma = system: SK-MEL-28 melanoma

Row | SMILES | growth (HCT-15 colon) | growth (HT29 colon) | growth (SNB-75 CNS) | growth (SNB-19 CNS) | growth (U251 CNS) | growth (PC-3 prostate) | growth (SK-MEL-5 melanoma) | growth (UACC-62 melanoma) | growth (LOX IMVI melanoma) | growth (SK-MEL-28 melanoma)
1 | CC1COCC(C)N1C1=C(Cl)C(=O)c2ccccc2C1=O (stereo not given) | 36.6% | 89.7% | 120% | 96.4% | 45.6% | 47.2% | 66.5% | 76.6% | 7.84% (active) | 87%
2 | CCCNc1nc2ccccc2c2c(=O)c3cccc(Cl)c3sc12 | 89.7% | 81.8% | 82.3% | 110% | 97.9% | 88.5% | 97.6% | 84.3% | 90.2% | 115%
3 | COc1ccc2[nH]cc(-c3nc(-c4cn(C)c5ccncc45)cs3)c2c1 | -47.7% (active) | -33.6% (active) | 110% | 14.6% | -71.5% (active) | 48.5% | 50.2% | 101% | -88.3% (active) | 91.4%
4 | COc1cccc(Nc2ccnc3[nH]c4ccc([N+](=O)[O-])cc4c23)c1 | 31.4% | 24.3% | 21% | 37.4% | 42% | 48.2% | 38.7% | 24.2% | 52.2% | 65.7%
5 | CCNC(=O)Oc1ccc(/C(=C(/C)Cc2ccc(OC)cc2)c2ccc(OCCN3CCCCCC3)cc2)cc1 | 18.7% | 2.15% (active) | 77.4% | 82.7% | 45.1% | 63.8% | 66.2% | 73.2% | -22% (active) | 75.3%
6 | O=C1CC2C=CCN2C=C1NC(=O)C1CCCCC1 (stereo not given) | 98% | 97.7% | 87.3% | 111% | 97.9% | 94.8% | 102% | 108% | 96.9% | 107%
7 | O=C(Nc1ncc(Cc2ccccc2Cl)s1)c1cccs1 | 32% | 43.6% | 89.6% | 82.9% | 60.8% | 64% | 73.3% | 45.9% | 62.5% | 85.2%
8 | CCN(CC)c1ccc(N2C(=O)/C(=C/c3cccs3)SC2=S)cc1 | 102% | 101% | 93.9% | 94.6% | 89.1% | 64.1% | 93.8% | 80.8% | 88.8% | 97.6%
9 | CCCCN1C(=O)/C(=c2\sc3n(c2=O)NC2C(N=3)N(CC)C(=O)N2CC)c2ccccc21 (stereo not given) | 33.5% | 16% | 11.2% | 61.9% | 33.8% | 45.1% | 55% | 37.4% | 47.6% | 65.6%
10 | C#Cc1cccc(Oc2ccc(NC(=O)CCl)cc2)c1 | -29.8% [8.25 µM] (active) | 34.5% [8.25 µM] | 58.2% [8.25 µM] | 54.2% [8.25 µM] | 32.9% [8.25 µM] | 61.7% [8.25 µM] | 6.75% [8.25 µM] (active) | 26% [8.25 µM] | -27.1% [8.25 µM] (active) | 91.8% [8.25 µM]
11 | N#Cc1c(NC(=O)c2cccs2)[n+]([O-])c2ccc(Cl)cc2[n+]1[O-] | 111% | 107% | 91.7% | 103% | 99% | 96% | 37.7% | 82.2% | 94.8% | 106%
12 | CC(O)c1ncc(/C=C2\SC(=S)N(Cc3ccccc3)C2=O)s1 (stereo not given) | 97.4% | 59.4% | 102% | 106% | 87.9% | 97.3% | 93.7% | 99.4% | 92.7% | 92.2%
13 | O=C(CCCCCCN1CC(=O)N2[C@@H](c3ccc(Cl)cc3)c3[nH]c4ccccc4c3C[C@H]2C1=O)NO | 101% | 76.6% | 27.1% | 67.1% | 71.1% | 43.5% | 61.8% | 34.5% | -63.6% (active) | 46.3%
14 | CCOC(=O)NN1CC(O)=C(c2nc(-c3ccc(Br)cc3)cs2)C1=N | 115% | 108% | 101% | 98.7% | 113% | 85.2% | 103% | 110% | 106% | 113%
15 | CC(=O)N/C(=C1/OC(C(O)C(O)C(O)CO)CN1C)[P+](c1ccccc1)(c1ccccc1)c1ccccc1 (stereo not given) | 98.5% | 115% | 75.3% | 91.2% | 98% | 98.2% | 95.5% | 98.6% | 98.2% | 106%
16 | CC1(C)CC[C@]2(C(=O)N3CCOCC3)CC[C@]3(C)C(=CC[C@@H]4[C@@]5(C)C/C(=C/c6ccncc6)C(=O)C(C)(C)[C@@H]5CC[C@]43C)[C@@H]2C1 | 7.19% (active) | 5.31% (active) | 43% | 47.5% | 18.4% | 10.9% | -63.5% (active) | 2.88% (active) | -84% (active) | -14.4% (active)
17 | Cc1ccc(-c2csc(NC(=O)N3CCN(c4cc5c(cc4F)c(=O)c(C(=O)O)cn5C4CC4)CC3)n2)cc1 | 9.36% (active) | 4.65% (active) | 31.5% | 26.9% | 15.4% | 7.37% (active) | -75.2% (active) | 3.86% (active) | 2.73% (active) | 35%
18 | COc1ccc(C(c2cc(OC)c(OC)c(OC)c2)N2CCCC2)cc1 (stereo not given) | 52.7% | 40.6% | 84.1% | 90.5% | 77.8% | 63.9% | 65.2% | 57.4% | 73% | 80.1%
19 | COc1ccc(-c2oc(=O)ccc2-c2cc(OC)c(OC)c(OC)c2)cc1O | 27.1% | 3.93% (active) | -1.81% (active) | 22.9% | 22.7% | 38.1% | 12.1% | 21.1% | 44.4% | 39.3%
20 | O=C(O)C1CN(c2cccc(Cl)c2)N(c2cccc(Cl)c2)C1=O (stereo not given) | 91.8% | 96.2% | 76.9% | 82.8% | 102% | 94.6% | 98% | 88.5% | 88.7% | 93.1%
21 | Cc1cscc(C)c1=S | 9.4% (active) | 19.5% | 108% | 100% | 80% | 77% | 90.2% | 90% | 70.4% | 120%
22 | COc1cc(-c2nc3ccc(C)cc3[nH]2)ccc1OCC(=O)N=Nc1c(O)[nH]c2ccc(Cl)cc12 | 58.8% | -27.6% (active) | -42.1% (active) | 3.43% (active) | -41.6% (active) | 11.1% | 56% | 19.9% | -96.8% (active) | 3.39% (active)
23 | O=C(NCc1ccccc1O)c1cccc2ccccc12 | 68.9% | 107% | 66.5% | 69.3% | 81.6% | 52.5% | 60.1% | 37.9% | 79.6% | 71.5%
24 | Cc1ncc(C(=O)Nc2ccc(CN3CCN(C)CC3)c(C(F)(F)F)c2)cc1C#Cc1cnc(N)c2ccncc12 | -31.8% (active) | -44.8% (active) | -67.7% (active) | -45.6% (active) | -92.7% (active) | -50.6% (active) | -90.8% (active) | -83.8% (active) | -93.3% (active) | -81.3% (active)
25 | CCCCNC1=C(OCC)C(=O)c2ccccc2C1=O | 94.3% | 123% | 96.1% | 100% | 99.7% | 94.4% | 91.9% | 97.5% | 68.8% | 114%
26 | CCOC(=O)c1cn2ncnc(Oc3ccc(NC(=O)NC4CC4)c(F)c3)c2c1C | 60.4% | 110% | 91.3% | 89.2% | 82.5% | 87.7% | 94.9% | 86.9% | 87.7% | 108%
27 | CO[C@H](C(=O)[C@@H](O)[C@@H](C)O)[C@@H]1Cc2cc3cc(O[C@H]4C[C@@H](O[C@H]5C[C@@H](O)[C@H](O)C(C)O5)[C@H](O)C(C)O4)c(C)c(O)c3c(O)c2C(=O)[C@H]1O[C@H]1C[C@@H](O[C@H]2C[C@@H](O[C@H]3C[C@@H](OC)[C@H](O)C(C)O3)[C@@H](O)C(C)O2)C(O)(O)C(C)O1 (stereo not given in full) | 34.2% | -0.578% (active) | -41.6% (active) | 11.8% | 9.8% (active) | 19.4% | -51.5% (active) | -43.5% (active) | 3.54% (active) | -15.5% (active)
